High-throughput results deposited in PubChem by National Center for Advancing Translational Sciences (NCATS).
Only some compounds are listed: those with a hit (about 7% of all), similar ones and a draw of the others.
GCN5L2 inh: blocks human GCN5L2 histone acetyltransferase. GCN5L2 HAT assay, ThioGlo1 CoA-SH fluorescence. 390,000 tested, 0.21% active. Potency, µM (titrated, usually from 58.9 µM), actives largely listed as inhibitors. AID 504327
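ThioGlo1-coupled HAT assay: 20nM GCN5L2, 70uM acetyl-CoA, 75uM H3(1-25) peptide, pH 7.5. Fluorescence read at 340/540nm at start and after 20 min at room temperature.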
PLK1 PBD inh: inhibitors of human PLK1 polo-box domain binding; P53350; Potency, µM, hits mostly inhibitors; AID 720504; Plk1 PBD binding of FITC phosphopeptide, fluorescence polarization; 360,000 tested, 2.8% active; also: series mostly up to about 57 µM; nearly all actives have a fitted effect of over 65% in size
HP1b binding inh: blocks HP1-beta chromodomain binding to methylated histone tails; P83916; AlphaScreen HP1-beta / biotin-H3K9me3 peptide binding; Potency, µM (series often up to 114 µM), actives largely listed as inhibitors; 390,000 tested, 0.56% active; AID 540317; also: nearly all actives have a fitted effect of over 70% in size
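AlphaScreen: HP1-beta (50 nM) preformed 30 min with biotin-H3(1-18)K9me3 peptide (50 nM) in PBS pH 7.4, 0.01% Tween-20. Compound added for 30 min at RT, then streptavidin donor/nickel chelate acceptor beads (10 ug/mL) for 30 min.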
JMJD2A Tudor: inhibitors of human JMJD2A Tudor domain | Potency, µM (doses to about 114 µM), usual class: inhibitors | O75164 | 390,000 tested, 4.4% active | AlphaScreen JMJD2A-Tudor / H3K4me3 peptide binding; also: nearly all actives have a fitted effect of over 50% in size
PI5P4Ka inh: inhibitors of human PI5P4K alpha. max response, %. P48426. 330,000 tested, 1.2% active. PI5P4Kalpha enzyme, ADP-Glo luminescence, 60 min; stronger effect = lower value; active = max response of -50% or lower; inconclusive = between -30% and -50%; inactive = -30% or higher; also: value at the top dose of about 77 µM
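qHTS, 1536-well: enzyme/substrate mix, compound by pin tool, 5 microM ATP final; RT 60 min; ADP-Glo reagents 1 (45 min) then 2 (30 min); luminescence.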
BAZ2B block: blocks human BAZ2B; 360,000 tested, 4.4% active; AlphaScreen BAZ2B-H3K14Ac peptide displacement; Q9UIF8; Potency, µM (top dose mostly 114 µM), most hits filed as inhibitors; also: nearly all actives have a fitted effect of over 60% in size
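In this displacement format the biotinylated H3(5-23) peptide acetylated at Lys14 serves as ligand at 50 nM, with BAZ2B at 50 nM in PBS pH 7.4 containing 0.01% Tween-20. Donor and acceptor beads are 10 ug/mL final.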
Hits are given with their value; - = inactive; ? = inconclusive; . = not tested or not shown; ! = a repeat was not active; [ ] = another dose, or the depositor's remark. Unless noted, calls follow the shape of the dose curve; as a rule, active = well fitted curve in the direction sought with a large enough effect; inconclusive = small, poorly fitted or top-dose-only effect, or another doubt; inactive = no such curve, though single readings can be large; an effect the other way counts as inactive or inconclusive.

SMILES	GCN5L2 inh	PLK1 PBD inh	HP1b binding inh	JMJD2A Tudor	PI5P4Ka inh	BAZ2B block
Cn1c(SCc2cc(=O)n3cc(Br)ccc3n2)nnc1C1COc2ccccc2O1 (stereo not drawn)	-	-	-	50µM	?	?
CC1C=CC(C)C(C(=O)O)C1C(=O)O (stereo not drawn)	-	?	-	44.7µM	-	50.1µM
CCCOc1ccc(N2C(=O)CC(N(Cc3ccco3)C(=O)CC)C2=O)cc1 (stereo not drawn)	-	-	-	-	-	-
Cc1ccc(NC(=O)c2cc(N3C(=O)C4CC=CCC4C3=O)ccc2N2CCOCC2)cc1Cl (stereo not drawn)	-	-	-	-	-	-
CCOc1ccc(/C=C2\SC(=S)N(N3C(=O)C4CC4C3=O)C2=O)cc1 (stereo not drawn)	-	-	-	?	-	-
CCOC(=O)C1CCCN(Cc2ccc3c(c2)OCO3)C1 (stereo not drawn)	-	-	25µM	2.5µM	.	50µM
N#C/C(=N\Nc1ccc(Cl)cc1)C(=O)c1ccccc1	-	?	?	45µM	-	50µM
Nc1nc(CN2CCOCC2)cs1	-	24µM	-	22µM	-	-
Cc1ccc(-c2csc3ncn(CC(=O)N4CCOCC4)c(=O)c23)cc1C	-	30µM	-	-[11.4 µM]	-	-
COc1ccc(-n2c(SCC(=O)O)nc3sc4c(c3c2=O)CCCC4)cc1	-	-	-	-	-	-
COC(=O)NNC(=O)CCCOc1ccc(Cl)cc1Cl	-	-	-	-	-	-
CC1=NOC(=O)/C1=C\c1ccc(-c2ccc(Cl)cc2Cl)o1	-	0.423µM	-	?	?	?
CCOP(=O)(OCC)C(NC(=O)c1cc([N+](=O)[O-])cc([N+](=O)[O-])c1)C(F)(F)F (stereo not drawn)	-	21.2µM	?	?	-	?
N=C(CC(O)COc1ccccc1-c1ccccc1)N1CCCCC1 (stereo not drawn)	-	.	.	.	.	.
NS(=O)(=O)c1ccc(N=C2C(=O)Nc3ccccc32)cc1	-	-	-	-	-	-
Cc1cccc(OCCCC(=O)Nc2ccc(Br)cc2)c1	-	-	-	-	-	-
O=C(CNCCC1=CCCCC1)Nc1ccccc1N1CCCCC1	-	-	?	5.6µM	.	50µM
CC(=O)NCc1ccc(C(=O)CCl)s1	-	6µM	-	-	-	?
Cc1nc2cc(NCc3nc4ccccc4n3Cc3ccccc3)ccc2n1C	-	-	?	?	-	44.7µM
Cc1ccc2c(c1)CC(C)N2S(=O)(=O)c1nnc(NC(=O)C(C)C)s1 (stereo not drawn)	-	.	-	-	.	-
CC1(Cc2ccc(F)cc2)C(=O)Nc2ccc(S(=O)(=O)NC3CCCCC3)cc21 (stereo not drawn)	.	-	.	.	-	.
CN1CCN(C2=Cc3ccccc3Sc3cc(F)c(Cl)cc32)CC1	-	-	-	50.1µM	-	35.5µM
COc1ccc(OC)c2c(C)cc(N3CCN(C(=O)c4ccc(F)cc4)CC3)nc12	.	-	-	?	-	50µM
CC(C)OC(=O)CSc1nnc(C2CCCCC2)n1N	-	-	-	-	-	-
COc1ccc(-n2nnc(-c3nsc(NC(=O)c4cccc(C)c4)n3)c2C)cc1OC	-	.	-	-	.	-
SMILES	GCN5L2 inh	PLK1 PBD inh	HP1b binding inh	JMJD2A Tudor	PI5P4Ka inh	BAZ2B block
COc1ccc(CN(C(=O)c2snc(C(N)=O)c2N)C(C(=O)NC2CCCC2)c2cc(OC)ccc2OC)cc1 (stereo not drawn)	-	-	-	-	-	-
COc1ccc(/C=N/Nc2nc(-c3ccc(C)cc3)c(NC(C)=O)s2)cc1	-	-	?	56µM	-	?
CCC(Oc1ccccc1)C(=O)Nc1ccc2oc(-c3ccc(OC)cc3)nc2c1 (stereo not drawn)	-	.	-	-	.	-
Cc1ccc(O)c(CN(C)Cc2cc(C)ccc2O)c1	.	-	-	?	-	.
Cn1c2ccccc2c2c(C(=O)N3CCN(c4cccc(Cl)c4)CC3)cn(C3CCCCC3)c(=O)c21	-	.	-	-	.	-
CCn1cc(C(=O)O)c(=O)c2cc(F)c(N3CCN(C(=S)NC(=O)c4ccc(OC)cc4)CC3)cc21	-	-	-	-	-	?
O=C(CN1CCN(S(=O)(=O)c2cc(Cl)ccc2Cl)CC1)Nc1cccc(F)c1	-	.	-	-	.	-
COc1ccc(OC)c(NC(=O)c2c(NCc3cccs3)sc3c2CCCCC3)c1	-	.	-	?	.	22.4µM
COc1cc(OC)cc(C(=O)OCC(=O)Nc2nnc(-c3ccccc3)o2)c1	.	-	-	50µM	-	.
COc1ccc(OC)c(CCNC(=O)c2nc(-c3ccc(Cl)cc3)n3c2CCCCC3)c1	-	.	-	28µM	.	16µM
Cc1cc(OCC(O)CN2CCc3ccccc3C2)cc(C(C)C)c1 (stereo not drawn)	-	-	-	-	-	-
COc1ccc(C(CC(=O)N2CCOCC2)c2c(OC)cc(OC)c3c(-c4ccccc4)cc(=O)oc23)cc1 (stereo not drawn)	?	-	-	56.2µM	?	56.2µM
CC1=C([N+](=O)[O-])C(c2ccccc2)C2=C(N1)c1ccccc1C2=O (stereo not drawn)	-	-	?	25.1µM	-	35.5µM
CC(=O)Nc1ccc(NS(=O)(=O)c2ccc(CN3C(=O)c4cccnc4C3=O)cc2)cc1	-	-	-	-	-	79µM
CCN(C(=O)CN1CCN(c2ccc(O)cc2)CC1)c1c(N)n(Cc2ccccc2)c(=O)[nH]c1=O	-	27µM	-	?	-	.
O=C1CCCC2=C1C(c1ccccc1Cl)N=C(Nc1nc3ccccc3o1)N2 (stereo not drawn)	.	.	.	-	.	.
CN(Cc1cccc(C(F)(F)F)c1)Cc1nc(-c2cnccn2)no1	-	-	-	-	-	-
CCn1c(=O)cc(SCC(=O)NCc2cccc(Cl)c2)c2ccccc21	-	.	-	-	.	-
C#CCOCCOCCOCCNc1nc(N2CCN(C(=O)[C@H](CCCCN)n3cc(CN)nn3)CC2)nc(N2CCN(C(=O)[C@H](CCCCN)n3cc(CN)nn3)CC2)n1	-	-	-	79µM	-	.
O=C(Nc1nc(-c2ccccn2)cs1)c1ccccc1-n1cnnn1	-	3.8µM	-	?	?	22µM
Cc1ccc(NS(=O)(=O)c2ccc3[nH]c(=O)oc3c2)c(C)c1	-	30µM	-	?	-	-
CC(=O)Nc1nc(C(=O)O)cs1	-	-	?	4µM	-	32µM
C[C@@H]1CN([C@H](C)CO)C(=O)CCCn2nncc2CO[C@H]1CN(C)S(=O)(=O)c1ccccc1	.	-	.	.	-	.
COc1ccc(N2CCN(S(=O)(=O)c3ccc(-c4ccno4)cc3OC)CC2)cc1	-	.	-	?	.	22µM
O=S(=O)(NCc1ccccn1)c1ccccn1	-	-	-	?	-	?
O=C1CCc2cc(S(=O)(=O)Nc3ccccn3)ccc2N1	.	.	.	-	.	.
O=[N+]([O-])c1ccc(CNc2ccc(Cl)cc2)s1	-	-	?	?	-	35µM
CCCCC1=CC2=C(c3ccco3)C(=O)C(C)(OC(=O)c3ccc(OC)cc3)C(=O)C2=CN1CCc1ccccn1 (stereo not drawn)	-	-	-	?	-	?
CCN(c1ccccc1)S(=O)(=O)c1ccc(Cl)c(NC(=O)COC(=O)c2cc(O)c3ccccc3c2O)c1	-	.	.	.	.	50µM
CCCOc1ccc(C(=O)Nc2cc(-c3nn4c(C)nnc4s3)ccc2C)cc1	-	?	-	40µM	-	-
